As usually defined, the inhibition is the drop in the measured response relative to a control, in per cent.

This note sets out measurements from PubChem BioAssay AID873 (PCMD, 2007).

Molecules are shown by their SMILES. Values joined by “and” are separate entries in the source; they are usually repeats but may differ in a detail not shown here. Equal entries are not always repeated. About 1,300 (0.62%) of roughly 210,000 compounds were called active.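 How the source made its calls: active means inhibition of 40% or more; inactive means the rest.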 The entries come from a sample that favours actives as a whole. More than one record can exist for a structure, and the calls need not agree.

Kallikrein-5 (Homo sapiens), sequence (Q9Y337 67-293 limits assumed): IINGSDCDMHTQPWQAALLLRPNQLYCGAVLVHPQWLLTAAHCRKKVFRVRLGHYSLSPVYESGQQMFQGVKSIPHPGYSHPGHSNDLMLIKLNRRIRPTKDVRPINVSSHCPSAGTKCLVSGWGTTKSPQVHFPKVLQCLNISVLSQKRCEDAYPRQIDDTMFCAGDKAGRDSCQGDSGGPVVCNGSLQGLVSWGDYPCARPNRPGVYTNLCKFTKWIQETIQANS

The test concerns the target Kallikrein-5 (Homo sapiens) (UniProt Q9Y337). The test is described as follows: human KLK5 protease inhibitors, primary screen, biochemical, 1536-well (AID 873).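 Further: 0% = enzyme controls without compound and 100% = no-enzyme blanks.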 The following applies: recombinant hK5, fluorogenic AMC substrate cleavage; at 5 µM; stronger effect = higher value.
Turning to `CC1(C)CCSC(/C=C/c2ccccc2)=N1`, the inhibition is -4.94% (inactive).
For `COC(=O)c1noc(C)c1-c1ccnn1C(=O)c1ccc(Cl)cc1`, the inhibition was 14.2% (inactive).
On to `COc1ccc(NS(=O)(=O)c2ccc(N3CCOCC3)c(NC(=O)c3ccccc3Br)c2)cc1`, for which the inhibition was -3.92% (inactive).
The result for `S=C(NCCc1ccccc1)Nc1ccccc1` reads 2.79% (inactive); that for `COc1ccc(-c2noc(CN(C)S(=O)(=O)c3ccc(C)cc3)n2)cc1`, 1.11% (inactive); that for `CCOC(=O)CN(C)S(=O)(=O)c1ccc(-c2cc(C(=O)OC)sc2C(F)(F)F)cc1`, 74.9% (active).
The result for `COC(=O)c1nc(NC(=O)c2ccc(F)cc2)n[nH]1` reads 1.4% (inactive); that for `COc1cc2c(cc1OC)C(/C=C/c1ccco1)=NCC2`, 4.43% (inactive).
Take `CCOc1ccccc1NC(=O)CCc1ccc(C)o1`: the inhibition is 118% (active).
The result for `O=C(Nc1ccccc1-c1nnn(CC(=O)N2CCN(c3ccccc3)CC2)n1)c1cccs1` reads 8.06% (inactive); that for `O=C(Nc1n[nH]c(C(F)(F)F)n1)c1cccs1`, 40.9% (active); that for `O=C(CS(=O)(=O)c1cn(Cc2cccc(F)c2)c2ccccc12)N1CCCCC1`, -11.7% (inactive).
For `CC(C)C(c1nnnn1C(C)(C)C)N1CCN(Cc2cccnc2)CC1` (stereo not given), the inhibition was 4.44% (inactive).
The result for `S=c1nc2ccccc2c2nc(-c3cccnc3)[nH]n12` reads -1% (inactive).
For `Cc1nc(SCC(=O)N2CCc3ccccc3C2)c2c(C)c(C)sc2n1`, the inhibition was 59.1% (active).
The result for `O=C(Nc1nnc(COc2ccccc2)s1)Nc1ccccc1F` reads 0.25% (inactive); that for `CCC(=O)Nc1ccc(C(=O)Nc2cccc(OC)c2)cc1`, -2.36% (inactive); that for `COc1cc(NS(=O)(=O)c2ccccc2)ccc1-n1nc(C)cc1C`, -1.07% (inactive).
For the compound `Cc1cc(=O)[nH]c(SCC(=O)Nc2ccc(Br)cc2)n1`, the inhibition is 2.46% (inactive).
As to `C/C(=N\NC(=S)NCc1ccccc1)C1CCCCC1`, the inhibition is -4.43% (inactive).
`CSc1nc(-c2ccco2)nn1C(=O)CCc1ccccc1`: the inhibition is -9.9% (inactive).
Turning to `NC(=O)N1CCc2ccccc21`, the inhibition is -6.77% (inactive).
The value for `CCN(CC)c1ccc(/C=N/NC(=O)c2cnccn2)c(O)c1` was -3.69% (inactive).
`O=C(c1cccc(C(=O)N2CCc3ccccc32)n1)N1CCc2ccccc21`: the inhibition was -28.7% (inactive).
The result for `C=CCNc1cnn(-c2ccc(C)cc2)c(=O)c1Cl` reads 58% (active); that for `CC1CN(c2nc(Nc3ccccc3)nc(N)c2[N+](=O)[O-])CC(C)O1` (stereo not given), 1.28% (inactive).
In the case of `O=C(CSc1nc2c(cnn2-c2ccc(F)cc2)c(=O)[nH]1)N1CCCCCC1`, the inhibition is 68.2% (active).
The result for `CC(=O)c1ccc2c(c1)OCCOCCOc1ccc(C(C)=O)cc1OCCOCCO2` reads -1.51% (inactive); that for `C=CCn1c(SCC(=O)c2ccc(Br)cc2)nnc1C(C)NC(=O)Cc1ccc(OC)cc1` (stereo not given), 53% (active); that for `COc1cccc(N(CC(=O)Nc2cccc(F)c2)S(C)(=O)=O)c1`, 2.06% (inactive).
Consider `COc1ccc(C(C(=O)NC(C)(C)C)N(C(=O)Cn2nnc3ccccc32)c2ccc(C(C)=O)cc2)cc1O` (stereo not given), for which the inhibition was -4.08% (inactive).
The value for `COC(=O)c1scc(S(=O)(=O)C(C)(C)C)c1-n1cccc1` was -2.13% (inactive); that for `O=c1c(/C=N/O)coc2ccc(Cl)cc12` was 3.19% (inactive).
The result for `Cn1nccc1NS(=O)(=O)c1ccc(F)cc1` reads 8.38% (inactive).
With `O=C(CNC(=O)c1cc(=O)[nH]c2ccccc12)Nc1ccc(F)c(F)c1`, the inhibition was 5.97% (inactive).
As to `CS(=O)(=O)N(CC(=O)Nc1ccc(F)cc1F)c1cccc([N+](=O)[O-])c1`, the inhibition is 62.8% (active).
The value for `COCc1cc(=O)[nH]c(-c2ccc(C(F)(F)F)cc2)n1` was -1.98% (inactive); that for `Cc1cccc(C)c1Nc1c(-c2ccccc2O)nc2ncccn12` was -0.27% (inactive).
As for `COc1ccc(Cl)cc1NC(=O)CCN1CCOCC1`, the inhibition was -1.88% (inactive).
Regarding `CCN1C(=O)/C(=C2/Sc3ccccc3N2CCCS(=O)(=O)O)SC1=S`, the inhibition was -2.57% (inactive) and 43.4% (active).
The result for `O=C(O)c1ccc(NC(=O)C2CCCCC2)cc1` reads -4.28% (inactive); that for `Cc1ccc(-c2csc(NC(=O)c3cccs3)n2)cc1`, -16.5% (inactive); that for `COn1c(-c2ccc(Cl)cc2Cl)nc2ncccc21`, -1.75% (inactive).
The result for `CS(=O)(=O)c1ccc(Cl)c(NC(=O)Nc2ccccc2)c1` reads 15.8% (inactive); that for `O=C(O)CCCC(=O)Nc1ccc(Oc2cccc(C(F)(F)F)c2)nc1`, -2.65% (inactive); that for `Cc1ccccc1Cn1c2ccccc2c2cnn(CC(=O)NCc3ccco3)c(=O)c21`, 1.05% (inactive).
The value for `COc1ccc(CC(=O)NCC(=O)N/N=C/c2cc(Br)ccc2OC)cc1` was -3% (inactive); that for `Cc1ccc(NNC(=O)C2CCC2)cc1C` was -0.44% (inactive).
As to `Cc1ccc(Oc2nc(-c3ccccn3)nc3ccccc23)cc1`, the inhibition is -11.3% (inactive).
Take `CCN1CCN(CCCCOc2ccccc2F)CC1`: the inhibition was -9.3% (inactive).
Take `O=[N+]([O-])c1cccc2ncccc12`: the inhibition is -1.14% (inactive).
The value for `O=C(NNC(=O)c1csc(-c2cccnc2)n1)Nc1ccc(Cl)cc1` was -0.51% (inactive); that for `Cc1nc2sc(C(=O)c3ccccc3)c(N)c2c2c1CCCC2` was 44% (active); that for `Cc1nc2ccccc2nc1N/N=C/c1ccc(O)cc1O` was -20.8% (inactive).
For the compound `CCOc1ccc(/C(O)=C2\C(=O)C(=O)N(c3ccc(OC)cc3)C2c2ccccc2[N+](=O)[O-])cc1` (stereo not given), the inhibition is -0.1% (inactive).
